For some assays here: Results with a measured potency or affinity are listed apart.
Experiments:
Set-up in all cases: scale not given: direction of the effect not stated beside the values
[1] = molecular target: Protein translocase subunit SecA (Escherichia coli (strain K12)) (UniProt P10408); experiment: Assay to Identify E. coli SecA ATPase Inhibitors; type: functional; conditions: 30 µM
[2] = molecular target: T1, Ubiquitin-activating enzyme e1, putative (Leishmania donovani (strain BPK282A1)) (UniProt E9BSI1); experiment: Leishmania donovani Ubiquitin Activating Enzyme (LdE1); type: functional; conditions: 30 µM
T1 sequence (whole entry): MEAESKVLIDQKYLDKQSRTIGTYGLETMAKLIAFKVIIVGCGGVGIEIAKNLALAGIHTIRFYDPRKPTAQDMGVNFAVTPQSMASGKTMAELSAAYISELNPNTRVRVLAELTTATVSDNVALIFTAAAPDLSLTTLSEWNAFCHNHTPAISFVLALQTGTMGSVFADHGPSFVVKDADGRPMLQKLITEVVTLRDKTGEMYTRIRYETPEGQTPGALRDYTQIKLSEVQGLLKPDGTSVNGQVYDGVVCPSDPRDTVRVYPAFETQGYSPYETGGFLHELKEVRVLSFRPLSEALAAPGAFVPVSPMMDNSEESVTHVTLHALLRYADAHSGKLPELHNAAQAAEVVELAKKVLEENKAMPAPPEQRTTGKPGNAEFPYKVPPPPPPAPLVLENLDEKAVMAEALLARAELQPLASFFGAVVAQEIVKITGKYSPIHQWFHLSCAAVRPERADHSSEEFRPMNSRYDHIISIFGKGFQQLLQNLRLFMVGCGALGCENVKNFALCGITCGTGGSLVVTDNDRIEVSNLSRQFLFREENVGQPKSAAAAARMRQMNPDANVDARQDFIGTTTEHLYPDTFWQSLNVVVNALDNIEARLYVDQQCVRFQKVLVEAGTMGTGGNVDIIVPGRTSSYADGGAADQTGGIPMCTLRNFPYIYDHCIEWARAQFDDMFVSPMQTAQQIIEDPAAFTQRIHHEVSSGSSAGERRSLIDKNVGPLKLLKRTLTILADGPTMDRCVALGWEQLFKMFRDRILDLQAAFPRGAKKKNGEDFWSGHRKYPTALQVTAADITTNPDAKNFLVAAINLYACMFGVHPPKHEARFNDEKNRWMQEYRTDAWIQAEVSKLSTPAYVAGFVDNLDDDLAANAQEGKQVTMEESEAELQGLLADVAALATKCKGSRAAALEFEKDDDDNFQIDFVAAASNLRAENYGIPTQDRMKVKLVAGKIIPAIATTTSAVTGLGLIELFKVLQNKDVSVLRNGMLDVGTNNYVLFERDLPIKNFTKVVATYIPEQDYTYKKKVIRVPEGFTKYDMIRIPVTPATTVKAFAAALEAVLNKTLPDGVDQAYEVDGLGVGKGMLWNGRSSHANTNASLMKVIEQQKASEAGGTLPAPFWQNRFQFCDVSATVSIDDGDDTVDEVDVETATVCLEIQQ

[3] = molecular target: AMP-activated protein kinase, AMPK (Homo sapiens) (UniProt P54646+O43741+P54619+Q9UGJ0+Q9Y478+Q13131+Q9UGI9); experiment: AMP-dependent Kinase enzyme assay. An in vitro enzyme assay that detects ADP turnover that is directly proportional to AMPK activity. This uses naive AMPK that is activated during the assay with MK-8722; type: functional; conditions: 30 µM
[4] = molecular target: Sialic acid-binding Ig-like lectin 9 (Homo sapiens) (UniProt Q9Y336); experiment: Hs-Siglec9 ALPHAscreen SOP 20170721; conditions: 10 µM
Trypanosoma cruzi = experiment: Trypanosoma cruzi phosphomannomutase and mannose-1-phosphate guanylyltransferase assay; type: functional; conditions: 10 µM
[5] = molecular target: T2, Arginase-2, mitochondrial (Homo sapiens) (UniProt P78540); experiment: in vitro enzyme assay to detect the production of urea directly proportional to the activity of Arginase II; type: functional; conditions: 33.3 µM; further: in the data most compounds retested in dose-response had high values
T2 sequence (whole entry): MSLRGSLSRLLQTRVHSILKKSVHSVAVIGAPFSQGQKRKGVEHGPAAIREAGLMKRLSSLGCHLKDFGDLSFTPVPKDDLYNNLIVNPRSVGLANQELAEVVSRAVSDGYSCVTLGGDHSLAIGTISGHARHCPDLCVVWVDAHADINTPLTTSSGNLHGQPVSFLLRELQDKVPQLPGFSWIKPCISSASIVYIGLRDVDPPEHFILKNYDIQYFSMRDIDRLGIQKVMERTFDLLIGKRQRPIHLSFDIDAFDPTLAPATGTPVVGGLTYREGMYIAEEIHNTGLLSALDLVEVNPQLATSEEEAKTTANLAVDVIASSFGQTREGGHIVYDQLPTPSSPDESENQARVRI

[6] = molecular target: T3, Proteasome subunit beta (Trypanosoma cruzi) (UniProt O96673); experiment: Trypanosoma cruzi proteasome chymotrypsin-like activity (TcProtChymo) assay.; further: in the data most compounds retested in dose-response had high values; type: functional; conditions: 9.37 µM
T3 sequence (whole entry): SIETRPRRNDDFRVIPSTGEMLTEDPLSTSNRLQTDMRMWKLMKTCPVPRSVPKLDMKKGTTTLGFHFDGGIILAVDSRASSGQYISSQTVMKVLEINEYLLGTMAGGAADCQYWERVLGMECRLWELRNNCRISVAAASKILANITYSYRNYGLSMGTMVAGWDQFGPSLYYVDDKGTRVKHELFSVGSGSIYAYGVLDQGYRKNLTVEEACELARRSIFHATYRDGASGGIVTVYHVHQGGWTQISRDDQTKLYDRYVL

Homo sapiens = organism: Homo sapiens; experiment: To identify inhibition of the IFN signalling (Jak-Stat) pathway via expression of an eGFP reporter gene under the control of an IFN-stimulated response element (ISRE) containing MxA promoter.; type: functional; conditions: 30 µM
[7] = molecular target: T4, Tyrosyl-tRNA synthetase, putative (Trypanosoma cruzi (strain CL Brener)) (UniProt Q4DSP6); experiment: Trypanosoma cruzi tyrosyl tRNA synthetase (TcYRS) _High Tyrosine SOP; type: functional; conditions: 30 µM; further: in the data most compounds retested in dose-response had high values
T4 sequence (whole entry): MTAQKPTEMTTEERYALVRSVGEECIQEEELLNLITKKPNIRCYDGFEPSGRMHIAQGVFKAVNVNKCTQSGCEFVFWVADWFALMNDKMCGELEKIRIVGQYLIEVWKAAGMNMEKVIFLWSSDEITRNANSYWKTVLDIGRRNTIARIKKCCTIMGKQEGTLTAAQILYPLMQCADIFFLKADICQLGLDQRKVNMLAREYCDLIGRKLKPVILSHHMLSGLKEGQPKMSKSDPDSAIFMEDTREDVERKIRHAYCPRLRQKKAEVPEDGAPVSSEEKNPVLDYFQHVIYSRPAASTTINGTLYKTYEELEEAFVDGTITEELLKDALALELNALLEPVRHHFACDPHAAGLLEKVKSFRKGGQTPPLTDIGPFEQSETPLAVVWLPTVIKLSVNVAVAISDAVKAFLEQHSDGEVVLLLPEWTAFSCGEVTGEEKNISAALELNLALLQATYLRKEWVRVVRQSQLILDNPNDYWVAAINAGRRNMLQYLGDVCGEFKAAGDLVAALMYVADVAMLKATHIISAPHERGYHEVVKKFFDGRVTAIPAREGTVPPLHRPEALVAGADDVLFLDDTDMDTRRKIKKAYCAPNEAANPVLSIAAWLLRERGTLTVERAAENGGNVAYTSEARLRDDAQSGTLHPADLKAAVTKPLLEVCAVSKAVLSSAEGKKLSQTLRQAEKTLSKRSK

[8] = molecular target: T4, Tyrosyl-tRNA synthetase, putative (Trypanosoma cruzi (strain CL Brener)); experiment: Trypanosoma cruzi tyrosyl tRNA synthetase (TcYRS) SOP; type: functional; conditions: 30 µM
[9] = molecular target: Chromo domain-containing protein 1 (Saccharomyces cerevisiae (strain ATCC 204508 / S288c) (Baker's yeast)) (UniProt P32657); experiment: ScCHD-1 Enzyme Inhibition Assay; type: functional; conditions: 30 µM; further: in the data most compounds retested in dose-response had high values
Chromo domain-containing protein 1 (Saccharomyces cerevisiae (strain ATCC 204508 / S288c) (Baker's yeast)), sequence (P32657 whole entry, the tested form may be a part): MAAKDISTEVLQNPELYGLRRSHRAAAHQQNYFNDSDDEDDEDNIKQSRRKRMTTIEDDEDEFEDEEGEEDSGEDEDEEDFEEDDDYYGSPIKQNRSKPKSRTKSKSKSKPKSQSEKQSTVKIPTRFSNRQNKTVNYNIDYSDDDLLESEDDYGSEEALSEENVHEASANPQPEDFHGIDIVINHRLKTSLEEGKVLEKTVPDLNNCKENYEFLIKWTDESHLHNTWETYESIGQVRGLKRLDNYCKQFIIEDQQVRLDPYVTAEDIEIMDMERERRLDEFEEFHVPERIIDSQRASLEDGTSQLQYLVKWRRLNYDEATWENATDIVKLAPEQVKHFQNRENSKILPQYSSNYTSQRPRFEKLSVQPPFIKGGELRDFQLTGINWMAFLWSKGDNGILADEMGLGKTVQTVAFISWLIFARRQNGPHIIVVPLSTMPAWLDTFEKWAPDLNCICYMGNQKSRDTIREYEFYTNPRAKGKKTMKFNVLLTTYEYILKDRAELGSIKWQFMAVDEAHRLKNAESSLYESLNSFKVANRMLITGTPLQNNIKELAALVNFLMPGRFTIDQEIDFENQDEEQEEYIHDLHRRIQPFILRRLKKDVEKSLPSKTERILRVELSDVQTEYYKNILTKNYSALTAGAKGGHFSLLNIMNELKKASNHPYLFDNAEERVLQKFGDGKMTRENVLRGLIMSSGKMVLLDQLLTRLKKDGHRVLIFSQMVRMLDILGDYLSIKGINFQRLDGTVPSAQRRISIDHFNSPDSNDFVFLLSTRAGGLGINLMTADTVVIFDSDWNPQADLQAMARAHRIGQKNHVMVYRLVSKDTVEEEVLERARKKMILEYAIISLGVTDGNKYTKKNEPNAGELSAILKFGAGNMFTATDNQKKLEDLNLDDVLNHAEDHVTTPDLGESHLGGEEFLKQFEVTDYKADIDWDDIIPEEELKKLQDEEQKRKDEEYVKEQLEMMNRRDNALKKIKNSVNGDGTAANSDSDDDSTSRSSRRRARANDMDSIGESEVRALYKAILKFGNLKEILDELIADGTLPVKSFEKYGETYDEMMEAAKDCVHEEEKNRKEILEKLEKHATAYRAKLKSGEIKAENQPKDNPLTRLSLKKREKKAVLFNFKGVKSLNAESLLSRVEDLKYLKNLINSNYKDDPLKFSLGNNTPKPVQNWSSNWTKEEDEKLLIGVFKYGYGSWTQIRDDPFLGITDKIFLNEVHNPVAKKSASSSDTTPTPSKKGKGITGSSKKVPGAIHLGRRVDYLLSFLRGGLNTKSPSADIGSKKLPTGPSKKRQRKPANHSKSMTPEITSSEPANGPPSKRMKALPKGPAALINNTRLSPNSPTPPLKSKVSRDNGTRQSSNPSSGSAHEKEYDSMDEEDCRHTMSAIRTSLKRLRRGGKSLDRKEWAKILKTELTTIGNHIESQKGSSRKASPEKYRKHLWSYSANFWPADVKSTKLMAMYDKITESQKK

Protein translocase subunit SecA (Escherichia coli (strain K12)), sequence (P10408 whole entry): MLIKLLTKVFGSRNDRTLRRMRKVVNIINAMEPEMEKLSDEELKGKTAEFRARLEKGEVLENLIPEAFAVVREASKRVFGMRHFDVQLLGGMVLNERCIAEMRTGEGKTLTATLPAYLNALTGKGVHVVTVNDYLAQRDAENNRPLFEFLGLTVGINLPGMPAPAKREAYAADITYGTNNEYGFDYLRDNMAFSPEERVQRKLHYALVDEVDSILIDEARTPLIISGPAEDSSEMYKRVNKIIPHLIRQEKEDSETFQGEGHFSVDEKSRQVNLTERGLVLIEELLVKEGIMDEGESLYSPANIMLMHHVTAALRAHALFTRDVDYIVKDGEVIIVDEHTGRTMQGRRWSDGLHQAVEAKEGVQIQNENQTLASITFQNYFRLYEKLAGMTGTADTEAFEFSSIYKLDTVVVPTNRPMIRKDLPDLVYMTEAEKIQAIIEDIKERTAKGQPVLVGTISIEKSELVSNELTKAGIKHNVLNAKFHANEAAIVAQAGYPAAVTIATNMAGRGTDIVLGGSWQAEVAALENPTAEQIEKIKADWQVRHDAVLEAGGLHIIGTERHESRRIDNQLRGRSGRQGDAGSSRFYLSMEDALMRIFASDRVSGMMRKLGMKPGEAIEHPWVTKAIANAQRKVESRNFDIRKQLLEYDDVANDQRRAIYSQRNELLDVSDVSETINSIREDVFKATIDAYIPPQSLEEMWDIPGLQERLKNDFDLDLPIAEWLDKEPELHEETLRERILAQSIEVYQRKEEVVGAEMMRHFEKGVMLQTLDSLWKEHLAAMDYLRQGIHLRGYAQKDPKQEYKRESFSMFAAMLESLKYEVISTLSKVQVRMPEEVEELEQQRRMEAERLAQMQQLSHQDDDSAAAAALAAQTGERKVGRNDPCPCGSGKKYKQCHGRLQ
Sialic acid-binding Ig-like lectin 9 (Homo sapiens), sequence (Q9Y336 whole entry): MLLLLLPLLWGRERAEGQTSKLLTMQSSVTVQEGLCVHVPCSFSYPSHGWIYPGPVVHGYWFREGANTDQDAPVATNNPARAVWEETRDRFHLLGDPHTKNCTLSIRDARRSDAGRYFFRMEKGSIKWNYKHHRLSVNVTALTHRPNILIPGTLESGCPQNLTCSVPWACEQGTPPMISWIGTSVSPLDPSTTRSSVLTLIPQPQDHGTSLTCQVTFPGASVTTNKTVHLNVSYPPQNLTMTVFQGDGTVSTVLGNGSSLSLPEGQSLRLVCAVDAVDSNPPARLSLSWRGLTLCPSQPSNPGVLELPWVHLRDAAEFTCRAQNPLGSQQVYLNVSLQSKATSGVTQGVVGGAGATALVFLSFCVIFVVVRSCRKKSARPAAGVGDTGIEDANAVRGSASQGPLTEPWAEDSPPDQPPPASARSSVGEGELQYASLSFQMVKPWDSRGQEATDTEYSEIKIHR

| Structure (SMILES) | Percent Effect [1] | Percent Effect [2] | Percent Effect [3] | Percent Effect [4] | Percent Effect (Trypanosoma cruzi) | Percent Effect [5] | Percent Effect [6] | Percent Effect (Homo sapiens) | Percent Effect [7] | Percent Effect [8] | Percent Effect [9] |
| --- | --- | --- | --- | --- | --- | --- | --- | --- | --- | --- | --- |
| CS(=O)(=O)N1CCc2nc(NC(=O)Nc3c(F)cccc3F)sc2C1 | -4.94% | -11% | -0.62% | -0.122% | -5.49% | 0% | 4.97% | 1.79% | 4.3% | 12.5% | 1.62% |
| c1ncn(CC2CN(Cc3csc(C4CCCC4)n3)CCO2)n1 (configuration not stated) | -7.65% | 15.8% | -7.05% | 15.7% | 3.46% | -1.44% | -2.79% | 2.48% | 4.43% | 23.5% | -9.07% |
| Cc1ccc(F)cc1S(=O)(=O)N(C)CC(N)=O | -2.13% | 11% | -2.95% | 2.8% | -1.19% | -2.79% | 14.8% | -1.31% | 9.38% | 16.1% | -0.907% |
| CCC(=O)NCCc1cc(N2CCN(C(C)=O)CC2)nc(C2CC2)n1 | -1.34% | 6.76% | 12.6% | -2.83% | -6.72% | 3.02% | 10.3% | 16.2% | 2.15% | 11.7% | 1.75% |
| CC(C)(C)C(=O)Cn1nc(-c2ccccc2F)ccc1=O | -3.18% | 6.67% | 5.01% | 9.44% | 0.393% | -10% | 16.6% | 5.03% | 5.29% | 10.3% | -6.12% |
| Cc1noc(C)c1CN1CCc2nn(C(C)C)c(=O)cc2C1 | -9.42% | 13.2% | -66% | 20.3% | 9.8% | 5.04% | 12.9% | -9.45% | 5.42% | 16.1% | -9.78% |
| O=C(NCc1ccco1)[C@H]1C[C@@H]2CCN(c3ccncn3)C[C@@H]2O1 | -3.35% | 10.7% | 1.73% | 2.91% | 6.56% | -56.5% | 16.9% | -18.7% | 6.25% | 17.5% | -5.87% |
| O=S(=O)(c1cccs1)N1CC[C@H](O)[C@@H]1Cc1ccncc1 | -3.12% | 13.5% | 9.88% | -0.784% | -4.79% | 2.23% | 22.9% | -0.0803% | 4.32% | 12.8% | -1.7% |
| Cc1cc(CNc2ccc(C(=O)N3CCCC(C)C3)cc2C)no1 (configuration not stated) | -4.07% | 10.4% | 0.477% | -5.45% | -6.18% | -1.42% | 3.72% | 37.9% | 5.83% | 14.6% | -5.48% |
| Cc1ccc(C)c(C(=O)CN2C(=O)c3ccccc3CS2(=O)=O)c1 | -0.543% | -2.7% | -3.5% | 9.17% | 5.79% | 0% | 18.1% | 12% | -36.5% | -41.5% | 22.1% |
| O=C(CCn1ccccc1=O)Nc1ccc(I)cc1 | -2.63% | 2.7% | -7.9% | 21.2% | 0.684% | -0.248% | 16.6% | 5.89% | 1.07% | 6.17% | 6.86% |
| O=C(CN1CCC(c2ccnn2CCO)CC1)NCC1CC1 | -2.3% | 17.7% | -5.47% | 0.194% | 2.36% | 0.76% | 6.96% | -2.19% | 8.37% | 29.1% | -5.59% |
| Cn1cccc1C(=O)N1CCCN(CCCc2ccccc2)CC1 | 4.69% | -11% | -4.66% | 8.38% | -2.38% | -14.8% | 14.3% | 18.6% | 9.38% | 16.1% | -3.52% |
| Cc1nc(C)n(CC2CCCCN2Cc2ncc(C(C)(C)C)o2)n1 (configuration not stated) | -2.22% | 31.2% | -8% | -3.37% | 5.62% | -2.13% | 19.1% | 10.5% | 7.77% | 24.4% | -10.7% |
| c1cnc(NCc2ncn3c2CN(Cc2cccnc2)CCC3)nc1 | -0.478% | 2.7% | 0.693% | -4.85% | -2.15% | 1.25% | 8.03% | 2.98% | 8.91% | 8.54% | -0.718% |
| O=C(O)CCc1cccc(C2CCCN2Cc2ccc(F)c(F)c2)n1 (configuration not stated) | -3.79% | 4.05% | 1.3% | 8.61% | 1.78% | 1.62% | 1.09% | 0.308% | 6.45% | 14.3% | -20.7% |
| O=C(NCc1ccoc1)Nc1ccc(CN2CCOC2=O)cc1 | -4.58% | 1.39% | 6.74% | -4.22% | -6.12% | 0% | 15.1% | 24.8% | 0% | -5.13% | -2.04% |
| O=C(Nc1cccnc1)[C@H]1C[C@@H]2CN(C(=O)NC3CCCC3)C[C@H]1O2 | -0.299% | 13.5% | 5.36% | -10.3% | -6.94% | 6.69% | 24.5% | -1.23% | 0% | 15.4% | -0.793% |
| O=C(c1ccoc1)N1CCC2(CC1)C(=O)Nc1ccccc12 | -2.34% | 16.2% | -9.89% | 3.61% | 2.44% | 6.2% | 5.06% | 37.9% | 8.6% | 18.5% | -8.75% |
| CN(Cc1ccc(F)cc1)CC1(O)CCN(C(=O)c2ccccc2)C1 (configuration not stated) | -1.26% | 4.05% | 9.4% | 2.19% | -8.1% | 1.16% | 9.98% | 15.7% | 2.15% | 6.49% | 13.1% |
| CN(Cc1ccco1)C[C@H]1OC[C@@H]2CCN(Cc3cccnc3)C[C@@H]21 | -2.62% | 10.7% | 0.611% | -1.35% | 0.772% | -51.1% | 8.55% | 1.18% | 0% | 10% | -2.25% |
| Cc1ccsc1CN(C)C(=O)Cn1nc(-c2ccc(F)cc2)oc1=O | -0.652% | 13.2% | 1.09% | -2.29% | 3.8% | -3.55% | 22.5% | 10.2% | -8.51% | 0% | -6.06% |

Reference: ChEMBL document CHEMBL3988442, “University of Dundee, Small-Polar-MMV Screening Library” (2021)
